# Source: PubChem (National Center for Advancing Translational Sciences (NCATS))
# Most compounds without a hit are left out; they make up all but 19% or so of the library.
# TDP1 block: qHTS Assay for Inhibitors of Tyrosyl-DNA Phosphodiesterase (TDP1); Tyrosyl-DNA phosphodiesterase 1 (Homo sapiens), Q9NUW8; recombinant TDP1, AlphaScreen DNA substrate cleavage; Potency, µM (titrated, usually from 130 µM), for the others: at the highest dose activity change, negative = inhibition, hits mostly inhibitors; hit rate 0.28% among 350,000; further: nearly all actives have a fitted effect of over 40% in size
# Target sequence (Q9NUW8 whole entry, looked up): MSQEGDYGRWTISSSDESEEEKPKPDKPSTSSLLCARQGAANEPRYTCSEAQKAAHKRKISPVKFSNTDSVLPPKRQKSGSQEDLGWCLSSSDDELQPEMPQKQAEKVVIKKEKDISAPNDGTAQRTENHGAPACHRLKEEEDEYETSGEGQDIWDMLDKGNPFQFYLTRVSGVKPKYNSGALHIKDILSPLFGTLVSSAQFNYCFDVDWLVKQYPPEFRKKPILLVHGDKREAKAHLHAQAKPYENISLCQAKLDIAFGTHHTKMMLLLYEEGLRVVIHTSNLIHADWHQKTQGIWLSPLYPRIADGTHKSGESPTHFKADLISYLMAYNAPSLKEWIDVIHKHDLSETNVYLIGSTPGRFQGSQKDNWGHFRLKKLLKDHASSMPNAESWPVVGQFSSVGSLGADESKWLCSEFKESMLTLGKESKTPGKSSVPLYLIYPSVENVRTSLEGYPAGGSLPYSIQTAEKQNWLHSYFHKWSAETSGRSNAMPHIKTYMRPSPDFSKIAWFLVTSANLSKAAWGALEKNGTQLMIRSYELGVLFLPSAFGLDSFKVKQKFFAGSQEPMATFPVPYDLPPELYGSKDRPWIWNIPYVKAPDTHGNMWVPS
#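 Recombinant E. coli-expressed Tdp1 (1 nM) preincubated with compound 15 min at RT, then 5'-biotin/3'-phosphotyrosine-FITC DNA substrate (15 nM) added for 5 min. AlphaScreen beads (10 ug/ml) added, 10 min RT; tyrosine-FITC cleavage read as signal loss.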
# VP16 counter: VP16 counterscreen qHTS for inhibitors of ROR gamma transcriptional activity. Drosophila S2 Gal4-VP16 UAS-luciferase, luminescence, 20 h. Potency, µM (titrated, usually from 53.6 µM), for the others: at the top dose activity, negative = inhibition, usual class: inhibitors. hit rate 3.5% among 310,000. AID 2546, 2010;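 further: Gal4-VP16 expression switched on by copper sulfate through the metallothionein promoter; nearly all actives have a fitted effect of over 50% in size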
# TDP1 cell CPT: qHTS for Inhibitors of human tyrosyl-DNA phosphodiesterase 1 (TDP1): qHTS in cells in presence of CPT; chicken DT40 Tdp1-/-;hTDP1 cells + 20 nM CPT, ATP luminescence, 48 h; Potency, µM (titrated, usually from 46.2 µM), without a hit: at the top dose activity change, negative = growth inhibition, actives largely listed as inhibitors; hit rate 12% among 420,000; AID 686979, 2013; further: nearly all actives have a fitted effect of over 55% in size
#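 Cell growth measured by CellTiter-Glo luminescence after a minimum 48 h, 37 C compound exposure with 20 nM CPT in Tdp1-knockout DT40 cells stably expressing hTDP1, seeded 400/well; qHTS titration format.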
# RORg inh: qHTS for inhibitors of ROR gamma transcriptional activity. hit rate 5.4% among 310,000. AID 2551, 2010. Potency, µM (doses to about 53.6 µM), without a hit: at the top dose activity change, negative = inhibition, usual class: inhibitors. Drosophila S2 Gal4-RORgamma UAS-luciferase reporter, 20 h; further: nearly all actives have a fitted effect of over 60% in size
#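 Stable Schneider cell line, Gal4 DNA-binding domain fused to ROR gamma, UAS-luciferase. Cmpd 1 hr RT → CuSO4 700 uM final → 20 hr RT → luciferase reagent 10 min → luminescence.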
# TDP1 cell noCPT: qHTS for Inhibitors of human tyrosyl-DNA phosphodiesterase 1 (TDP1): qHTS in cells in absence of CPT; DT40 Tdp1-/- hTDP1 cells, no CPT, ATP luminescence, 48 h; hit rate 15% among 420,000; Potency, µM (doses to about 46.2 µM), inactives show top-dose activity change, negative = growth inhibition, usual class: inhibitors; AID 686978, 2013; further: nearly all actives have a fitted effect of over 55% in size
#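 Growth kinetics read by CellTiter-Glo luminescence after ≥48 hr at 37 °C. Cells: DT40 Tdp1-/- stably carrying human TDP1, 400 per well, compound exposure in the absence of CPT (DMSO vehicle).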
# * hit, by the source's call; ? = inconclusive; . = no result given; [ ] = dose if it differs, or a comment. The call rests on the fitted dose curve; in most records, active means well fitted curve in the direction sought with a large enough effect; inconclusive means small, poorly fitted or top-dose-only effect, or another doubt; inactive means no such curve, though single readings can be large; an effect the other way counts as inactive or inconclusive. On the % scale 0 is the no-effect control and ±100 the full control effect; potency means the concentration at half of the fitted maximal effect.
SMILES,TDP1 block,VP16 counter,TDP1 cell CPT,RORg inh,TDP1 cell noCPT
O=C1CCCN2N=C(SCC(=O)Nc3ccccc3C(F)(F)F)SC2=N1,0%,2%,-2%,-4%,-1%
Cc1ccccc1CSc1cn(CC(=O)N2CCCCC2)c2ccccc12,5%,.,13µM*,.,16µM*
CCn1c(Cc2ccc(OC)cc2)nnc1SCC(=O)NC1CCCCC1,-1%,4%,-19%,-7%,-15%
COc1ccc(-c2nc3cc(C(C)C)ccc3o2)cc1NC(=O)c1ccc(C)c(Cl)c1,2%,.,21µM*,.,18µM*
COc1ccccc1-c1nnc(SCC(=O)O)n1-c1ccccc1,3%,2%,31%,-2%,-4%
CC(C)(C)C(=O)N1CCN(c2nc3ccccc3o2)CC1,4%,5%,3%,17%,-21%
N#Cc1ccccc1NC(=O)C1CC(=O)N(c2ccc3c4c(cccc24)CC3)C1 (centres undefined),5%,-28%,-2%,?,1%
Cc1ccc(S(=O)(=O)NNC(=O)Nc2ccc(C)c(C)c2)c(C)c1,2%,-6%,?,-8%,?
Nc1ncccc1OCc1ccc(Br)cc1,4%,-4%,-27%,?,18µM*
CCCCC(CC)CN1CN(CC(CC)CCCC)CC(C)(N)C1 (centres undefined),9%[56.1 µM],-3%,0.16µM*,-6%,0.23µM*
CCCOC1CCCN(C(=O)c2ccc(OC3CCN(C(=O)CCOC)CC3)cc2)C1 (centres undefined),2%,22%,-11%,26%,-10%
COc1ccc(NC(=S)NCC(O)c2ccccc2)c(OC)c1 (centres undefined),-2%,4%,1%,-3%,-32%
COc1ccccc1CN1CCC2(CC1)CCN(C(=O)c1cccn1C)CC2,.,-13%,4%,-14%,?
CCCCOC(=O)n1c(=S)oc2cc(Cl)ccc21,6%,-1%,8.2µM*,6%,23µM*
Cc1c(C)n(Cc2ccc(F)cc2)c2ccc(C(=O)NCCN3CCOCC3)cc12,8%,15%,?,4%,16µM*
COC(=O)c1sccc1NC(=O)Nc1cccc([N+](=O)[O-])c1,3%[56.1 µM],?,2%,?,10%
CSCC[C@H](NC(=O)C(C)Oc1ccc(Cl)cc1)c1nc2ccccc2[nH]1 (some centres undefined),5%,-6%,-29%,-3%,?
COc1ccc(C(=O)NN(C)c2nc(C(F)(F)F)nc3ccccc23)cc1,3%,?,0.18µM*,3.2µM*,0.21µM*
CCOc1ccc(N(Cc2ccc(OC)c(OC)c2)C(=O)c2ccco2)cc1,0%,5%,?,25%,18µM*
COc1ccc(NC(=O)c2cnc3sccn3c2=O)cc1,-7%,16%,-4%,?,-4%
CS(=O)(=O)c1ccc(-c2cc(NC=O)c3ncc(-c4ccc(F)cc4)n3c2)cc1,.,.,23µM*,.,23µM*
NC(=O)c1cc(-c2csc(-c3cccnc3)n2)ccc1O,6%,13%,-23%,-8%,13µM*
O=C1C2C3c4ccccc4C(c4ccccc43)C2C(=O)N1Cc1ccco1 (centres undefined),3%,0%,?,?,?
CC(C)c1c(C(=O)NCc2cccnc2)cnn1-c1nccc(-c2ccccc2F)n1,.,.,27%[9.04 µM],.,?
Cc1cc(C)nc(NC(=O)CSc2nccc(C)n2)n1,-1%,3%,-3%,2%,-8%
SMILES,TDP1 block,VP16 counter,TDP1 cell CPT,RORg inh,TDP1 cell noCPT
CCOc1ccc(NC(=O)c2cc(=O)c3ccc(C)c(C)c3o2)cc1,7%,.,?,.,9.2µM*
COCCNc1nnc(SCC(=O)NNC(=O)c2ccccc2)s1,0%,8%,?,-2%,?
Nc1nc(/C=C/c2cccnc2)nc(-c2ccccc2O)n1,2%,-16%,2.9µM*,-27%,9.2µM*
Cc1cccc(CCNC(=O)CCc2c(C)nc3c4c(C)cc(C)nc4nn3c2C)c1,3%,.,?,.,-17%
COc1ccc(OC)c(-c2noc(CSc3nnc(-c4ccccc4)n3-c3ccccc3)n2)c1,5%,.,15µM*,.,5.2µM*
O=C(Nc1ccccc1C(=O)Nc1ccccn1)c1cccc([N+](=O)[O-])c1,-10%,-5%,-19%,15%,?
CCOc1nc(-c2ccccc2)ccc1-c1noc(-c2ccco2)n1,0%,-26%,-30%,?,-19%
Cc1onc(-c2ccccc2)c1C(=O)NC(=S)Nc1sc2c(c1C#N)CCC(C)C2 (centres undefined),0%,?,?,2.8µM*,?
S=C1NCN(C2CCCCC2)CN1c1ccccc1,3%,?,-23%,22µM*,-8%
COC(=O)CSc1nc2ccc(C)cc2cc1C#N,3%,6%[10 µM],-14%,-22%,-11%
Cc1ccc2c(=O)[nH]c(Cc3ccccc3C(=O)O)nc2c1,.,-9%,?,-4%,18µM*
O=C1Nc2c(ccc(Cl)c2Cl)C(=O)C1(F)c1ccccc1 (centres undefined),7%,-9%,-16%,?,-29%
CCOC(=O)C1=C(N)N(c2ccccc2)C(=O)C1,5%,-5%,7.3µM*,18%,16µM*
Cc1cc(C)c2c(c1)N[C@H](c1cccs1)[C@@H]1CCO[C@H]21,1%,27%,-21%,26%,?
C=CCSc1nc2ccccc2n1C(=O)/C=C/c1ccc(OC)c(OC)c1,0%,11µM*,5µM*,5µM*,3.5µM*
COc1cc(OC)cc(C2=Cc3ccc(OC)cc3C(CC(C)=O)N2c2ccc(-c3cncnc3)cc2)c1 (centres undefined),.,.,8.2µM*,.,?
CCOc1ccc(C(C)=O)cc1COc1cccnc1[N+](=O)[O-],.,3%,6.5µM*,-27%,6.5µM*
CC1(C)Oc2nc3ccccc3n2/C1=C\C#N,5%,-27%,-2%,-16%,-20%
Cc1ccc(-n2cc(CNC(C)Cn3cncn3)c(-c3ccc(F)cc3)n2)cc1 (centres undefined),5%,-8%,?,16%,?
COc1cc(NC(=O)C2CC(c3c(F)cccc3Cl)=NO2)cc(OC)c1OC (centres undefined),.,?,?,?,10µM*
O=C(CSc1nnc(CNC(=O)c2ccco2)o1)Nc1ccccc1,-6%,9%,-5%,5%,10%
C(=Nc1cnc2ccccc2c1)c1ccnc2ccccc12,.,.,2.8µM*,.,2.8µM*
